According to the supplement of paper PMC9844399:
Structures can show the parent of a compound that is named as a salt. Values without a mark were called inactive.

test system: HeLa; experiment: MALAT1 nuclear FISH intensity, robust Z-score vs DMSO; higher = more nuclear MALAT1 lncRNA, active = -3 or less; conditions: 10 µM; 6 h
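Note: High-content confocal imaging of branched-DNA amplified FISH in 384-well plates, Hoechst-defined nuclei, score is well value minus plate DMSO median over DMSO robust SD, four wells per compound.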

Row | SMILES | MALAT1 nuclear FISH intensity
1 | C#CCCCCCCCCCCCCCCCC(=O)O [17-Octadecynoic acid] | -0.883
2 | CCC1=C[C@@H]2CN(C1)Cc1c([nH]c3ccccc13)[C@@](C(=O)OC)(c1cc3c(cc1OC)N(C)[C@H]1[C@@](O)(C(=O)OC)[C@H](OC(C)=O)[C@]4(CC)C=CCN5CC[C@]31[C@@H]54)C2 [Vinorelbine] | -0.378
3 | OC[C@H]1O[C@@H](O[C@@H]2[C@@H](CO)OC(O)(CO)[C@H]2O)[C@H](O)[C@@H](O)[C@H]1O (mixture of isomers) [Lactulose] | -0.821
4 | Cc1ccccc1C(OCCN(C)C)c1ccccc1 (stereo not given) [Orphenadrine Citrate] | 0.3
5 | CC/C(=C(\c1ccccc1)c1ccc(OCCN(C)C)cc1)c1ccccc1 [Tamoxifen] | 0.0111
6 | CC(CCc1ccccc1)NCC(O)c1ccc(O)c(C(N)=O)c1 (stereo not given) | -0.391
7 | O=C1CN(/N=C/c2ccc(-c3ccc([N+](=O)[O-])cc3)o2)C(=O)N1 [Dantrolene sodium salt] | -0.32
8 | COc1ccc2[nH]c([S@@+]([O-])Cc3ncc(C)c(OC)c3C)nc2c1 [Esomeprazole Potassium] | 0.0157
9 | NC[C@H](O)c1ccc(O)c(O)c1 [Norepinephrine Bitartrate Monohydrate] | 0.0168
10 | CC(CCc1ccc(O)cc1)NCCc1ccc(O)c(O)c1 (stereo not given) | -1.18
11 | CN1CCc2cccc3c2[C@H]1Cc1ccc(O)c(O)c1-3 | -0.972
12 | C[C@H](N[C@@H](CCc1ccccc1)C(=O)O)C(=O)N1CCC[C@H]1C(=O)O [Enalaprilat Maleate] | -0.501
13 | CCC1(c2ccccc2)C(=O)NCNC1=O [Primidone] | 0.625
14 | N=C(N)NC(=O)c1nc(Cl)c(N)nc1N [Amiloride hydrochloride hydrate] | -2.13
15 | CN(N=O)C(=O)N[C@@H](C=O)[C@@H](O)[C@H](O)[C@H](O)CO [Streptozocin] | -0.691
16 | O=P(O)(O)C(Sc1ccc(Cl)cc1)P(=O)(O)O [Tiludronate Disodium] | 1.17
17 | Cc1ccc(Nc2nccc(N(C)c3ccc4c(C)n(C)nc4c3)n2)cc1S(N)(=O)=O | 0.577
18 | Nc1nc(N)c2nc(-c3ccccc3)c(N)nc2n1 [Triamterene] | 0.85
19 | CO[C@@]12[C@H](COC(N)=O)C3=C(C(=O)C(C)=C(N)C3=O)N1C[C@@H]1N[C@@H]12 [Mitomycin C] | 0.475
20 | CC(=O)Oc1cc2c(s1)CCN(C(C(=O)C1CC1)c1ccccc1F)C2 (stereo not given) [Prasugrel] | -0.635

Row | SMILES | MALAT1 nuclear FISH intensity
21 | CCCCCCCCCCCCCC(=O)N[C@H](C)[C@@H](O)c1ccccc1 [D-erythro-MAPP] | 0.232
22 | CC(=O)OCC(=O)[C@@]1(O)CC[C@H]2[C@@H]3CCC4=CC(=O)CC[C@]4(C)[C@@]3(F)[C@@H](O)C[C@@]21C [Fludrocortisone Acetate] | 1.96
23 | CC1(C)C[C@@H]1C(=O)N/C(=C\CCCCSC[C@H](N)C(=O)O)C(=O)O | -0.961
24 | CCCCCCCC/C=C\C/C=C\C/C=C\CCCC(=O)NCCO [Mead ethanolamide] | -0.149
25 | CCCCC/C=C\C/C=C\C/C=C\C/C=C\CCCC(=O)O [Arachidonic acid (20:4, n-6)] | 0.518
26 | CC(=O)Nc1nnc(S(N)(=O)=O)s1 [Acetazolamide] | -2.08
27 | CCN(Cc1ccncc1)C(=O)C(CO)c1ccccc1 (stereo not given) [Tropicamide] | 0.299
28 | C[C@@H]1C/C=C/C=C/C=C/C=C/[C@H](O[C@@H]2O[C@H](C)[C@@H](O)[C@H](N)[C@@H]2O)C[C@@H]2O[C@](O)(C[C@@H](O)C[C@H]3O[C@@H]3/C=C/C(=O)O1)C[C@H](O)[C@H]2C(=O)O [Natamycin] | 0.00726
29 | O=C(c1ccccc1)c1ccc2n1CCC2C(=O)O (stereo not given) [Ketorolac Tromethamine] | -1.07
30 | CCCCC(=O)N(Cc1ccc(-c2ccccc2-c2nnn[nH]2)cc1)[C@H](C(=O)O)C(C)C [Valsartan] | 0.00591
31 | CNNCc1ccc(C(=O)NC(C)C)cc1 | -1.17
32 | Cc1cc(-c2ncc(CC(=O)Nc3ccc(-c4cnccn4)cn3)cc2C)ccn1 | 0.012
33 | Nc1ccn([C@H]2CC[C@@H](CO)O2)c(=O)n1 [Zalcitabine (2',3'-Dideoxycytidine)] | 0.465
34 | COc1cc2nc(N3CCN(C(=O)c4ccco4)CC3)nc(N)c2cc1OC [Prazocin] | -0.261
35 | NS(=O)(=O)c1cc2c(cc1C(F)(F)F)NCNS2(=O)=O [Hydroflumethiazide] | -0.821
36 | CN(C)CCCOc1nn(Cc2ccccc2)c2ccccc12 [Benzydamine hydrochloride] | -0.28
37 | COC(=O)CCC(=O)CN | -1.06
38 | Cc1cccc(Nc2cc(Cl)nc(SCC(=O)O)n2)c1C | -1.25
39 | Cc1nnc(NS(=O)(=O)c2ccc(N)cc2)s1 [Sulfamethizole] | -1.47
40 | [Cl-].[Li+] [Lithium Chloride] | -0.866
